Bioassay records from PubChem.
In the library only some 8% were active in any assay of this set; here they are far more common.
HT1080NT lethal = kills 2HG-producing HT-1080-NT fibrosarcoma cells. HT-1080-NT fibrosarcoma viability, CellTiter-Glo ATP luminescence, 48 h. Potency, µM (doses to about 46.1 µM), actives largely listed as cytotoxic. 360,000 tested, 1.6% active;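 further: NT is the 2HG producing partner of a matched IDH1 knockdown line; nearly all actives have a fitted effect of over 55% in size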
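750 cells/well, RPMI + 5% FBS; 2 h settle, compound pin-transfer, 48 h at 37 degrees C. CellTiter-Glo 10 min RT, luminescence. Normalized to DMSO and media-only wells.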
HT1080 IDH1KD tx = toxicity to HT-1080 IDH1 knockdown cells (counter line); HT-1080 IDH1 knockdown viability, ATP luminescence, 48 h; Potency, µM (doses to about 46.1 µM), usual class: cytotoxic; 360,000 tested, 2% active; AID 686971
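Using the IDH1-knockdown HT-1080 line run in the same batch and compound series as the NT line, viability after 48 h at 37 °C was determined by CellTiter-Glo luminescence and expressed as % activity.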
KB-3-1 cytotox = kills parental KB-3-1 adenocarcinoma cells; 400,000 tested, 1.4% active; KB-3-1 viability, CellTiter-Glo ATP luminescence, 72 h; Potency, µM (series often up to 46.1 µM), actives largely listed as cytotoxic; AID 1347075; further: nearly all actives have a fitted effect of over 60% in size
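72 h, 37 °C compound treatment of KB-3-1 parental cells; CellTiter-Glo added, 10 min, luminescence read. Data corrected against DMSO-only plates and normalized before curve fitting.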
KB-V1 cytotox = kills drug-selected multidrug resistant KB-V1 cells; KB-V1 MDR cells viability, CellTiter-Glo, 72 h; Potency, µM (series often up to 46.1 µM), actives largely listed as cytotoxic; 400,000 tested, 3.4% active; AID 1347076; further: nearly all actives have a fitted effect of over 60% in size
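Cells of the MDR subline KB-V1 are plated, dosed with compound at multiple concentrations, and incubated 72 h at 37 degrees C; CellTiter-Glo is then added and luminescence read after 10 min.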
SW480 rerep = inducers of DNA re-replication in SW480 colon cancer cells; SW480 DNA re-replication, Hoechst DNA content imaging, 48 h; Potency, µM (doses to about 46.1 µM), usual class: activators; 340,000 tested, 1.8% active; AID 624297; further: nearly all actives have a fitted effect of over 55% in size
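Cells (250 per well) received 23 nL compound or DMSO by pin tool and were kept 48 hr at 37 C, 5% CO2. Nuclei were then stained with Hoechst for 40 min and scanned for DNA content.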
MCF10A rereplic = inducers of DNA re-replication in MCF 10A breast cells | MCF 10A DNA re-replication, Hoechst nuclear intensity, 48 h | Potency, µM (highest dose often 46.1 µM), most hits filed as activators | 350,000 tested, 2.9% active; further: nearly all actives have a fitted effect of over 50% in size
Of the large screens only hits and unclear results are named; the others gave an inactive call; ! = not confirmed by another sample. The call rests on the fitted dose curve; in most records, active means well fitted curve in the direction sought with a large enough effect; inconclusive means small, poorly fitted or top-dose-only effect, or another doubt; inactive means no such curve, though single readings can be large; an effect the other way counts as inactive or inconclusive.

COc1ccc(Cl)cc1Nc1nc2ccc(C)cc2n2cnnc12	MCF10A rereplic 8.2µM
Cc1ccc(S(=O)c2snnc2C)cc1 (stereo unspecified)	none
O=C(CCS(=O)(=O)c1ccccc1)Nc1nc(-c2ccc(F)cc2)cs1	HT1080NT lethal inconclusive, HT1080 IDH1KD tx 21µM, SW480 rerep inconclusive
OCCC1CN(Cc2cccn2-c2nccs2)CCN1Cc1ccccc1 (stereo unspecified)	none
COc1cc(CN(C(=O)c2cccc(Cl)c2)c2ccccn2)cc(OC)c1OC	KB-V1 cytotox inconclusive (no result: HT1080NT lethal, HT1080 IDH1KD tx, SW480 rerep, MCF10A rereplic)
CN(C)CCCNC(=O)c1cc(C(=O)c2c(Cl)cccc2Cl)c[nH]1	none
CCC(=O)O[C@]1(C(=O)CCl)[C@@H](C)C[C@H]2[C@@H]3CCC4=CC(=O)C=C[C@]4(C)[C@@]3(F)[C@@H](O)C[C@@]21C	KB-V1 cytotox inconclusive, MCF10A rereplic inconclusive
CC(=O)/C(=N/Nc1ccccc1)Sc1nnc(CCc2ccccc2)n1-c1ccccc1	KB-V1 cytotox 23µM, SW480 rerep inconclusive
Cc1ccc(C(=O)Nc2nc(C(N)Cc3ccc(C(F)(F)F)cc3)cs2)cc1 (stereo unspecified)	HT1080NT lethal inconclusive, HT1080 IDH1KD tx 16.4µM (no result: SW480 rerep, MCF10A rereplic)
CC(/C=C/c1ccccc1)=N\Nc1ccccc1[N+](=O)[O-]	none
COc1ccc(CCNC(=O)C2CCN(S(=O)(=O)c3ccc4c(c3)oc(=O)n4C)CC2)cc1OC	SW480 rerep inconclusive
O=C(CN(C(=O)c1ccccc1)C(=O)c1ccccc1)OCc1ccccc1	KB-V1 cytotox inconclusive
O=C(CCNS(=O)(=O)c1ccccc1F)N1CCN(S(=O)(=O)c2cccc(F)c2)CC1	none
c1ccc(N2CCN(Cc3cnc(N4CCOCC4)s3)CC2)cc1	KB-V1 cytotox 13µM, MCF10A rereplic inconclusive
CCOC(=O)N1CC=C2C(C#N)=C(N)C(C#N)(C#N)[C@H](c3ccc(OCC)c(OCC)c3)[C@H]2C1	HT1080 IDH1KD tx inconclusive, KB-V1 cytotox 8.2µM
CC(C)(C)C(=O)Cn1ncc(Cl)c(Cl)c1=O	HT1080NT lethal 13µM, HT1080 IDH1KD tx inconclusive, KB-V1 cytotox inconclusive, SW480 rerep inconclusive, MCF10A rereplic 2.1µM
CCOC(=O)c1cc(-c2ccc(C)cc2)n(CCC(=O)N2CCN(c3ccccn3)CC2)c1C	KB-3-1 cytotox inconclusive, KB-V1 cytotox 1.16µM, MCF10A rereplic inconclusive
CCOc1ccccc1/C=C/c1nc2ccccc2[nH]c1=O	HT1080 IDH1KD tx inconclusive, SW480 rerep 23.1µM, MCF10A rereplic inconclusive
CCOCCn1ccc2c(OCC(=O)NCc3ccc(F)cc3)cccc2c1=O	none (no result: HT1080NT lethal, HT1080 IDH1KD tx, SW480 rerep, MCF10A rereplic)
CCOc1ccccc1C(=O)N[C@H](C(=O)OCc1cc(=O)oc2cc(C)ccc12)C(C)C	KB-V1 cytotox 3.3µM, SW480 rerep inconclusive
CCOc1ccc(-c2n[nH]c(C)c2-c2ccccc2OC)c(O)c1	HT1080NT lethal inconclusive, HT1080 IDH1KD tx inconclusive, KB-3-1 cytotox inconclusive, SW480 rerep inconclusive, MCF10A rereplic 12.6µM
O=S(=O)(NCC1(N2CCOCC2)CCCCC1)c1ccc(F)cc1	SW480 rerep inconclusive
COc1ccccc1N1CCN(C(=O)c2cn(Cc3ccccc3)nc2-c2cccnc2)CC1	KB-V1 cytotox inconclusive
Cc1nnc2ccc(Oc3ccc(-c4ccccc4)cc3)nn12	HT1080 IDH1KD tx inconclusive
O=C(Nc1nc2ccccc2s1)c1ccc([N+](=O)[O-])o1	HT1080NT lethal inconclusive, KB-3-1 cytotox inconclusive, KB-V1 cytotox inconclusive, SW480 rerep 16µM, MCF10A rereplic 21µM
COc1ccc(C(C(=O)NC2CCCC2)N(CCC(C)C)C(=O)CCC(=O)Nc2cc(C)on2)cc1 (stereo unspecified)	none
Cc1cccc(C(=O)Nc2nnc(SCC(=O)Nc3ccc4c(c3)oc3ccccc34)s2)c1	HT1080NT lethal inconclusive, HT1080 IDH1KD tx inconclusive, MCF10A rereplic inconclusive
CCOC(=O)C1CCCN(C(=O)c2ccc3sccc3c2)CC1 (stereo unspecified)	KB-V1 cytotox inconclusive (no result: SW480 rerep, MCF10A rereplic)
O=C(c1cccc([N+](=O)[O-])c1)N1CCN(C/C=C/c2ccccc2)CC1	KB-V1 cytotox inconclusive
CC(NC(=O)c1cccc(Cn2cc([N+](=O)[O-])cn2)c1)c1ccc(C(C)(C)C)cc1 (stereo unspecified)	HT1080 IDH1KD tx inconclusive, KB-V1 cytotox 21µM, MCF10A rereplic inconclusive
